Shown are actives, neighbours in structure and some others; about 6.3% of the full set was active somewhere.
MPTP inh: inhibitors of mitochondrial permeability transition pore; isolated mouse mitochondria, Ca2+ swelling absorbance, 30 min; inhibition, % at 10 µM; actives 1.4% (n = 360,000); AID 602449;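 active = inhibition of 50% or more, scaled per plate between neutral and stimulator controls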
Mdm2-MdmX inh: disrupts the human Mdm2-MdmX interaction. O15151+Q00987. SaOS-2 split-luciferase Mdm2/MdmX complementation, luminescence. inhibition, % at 8 µM. actives 3% (n = 330,000);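 active = inhibition of at least 50% at 8 µM in the primary screen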
Target sequence (O15151 whole entry, looked up): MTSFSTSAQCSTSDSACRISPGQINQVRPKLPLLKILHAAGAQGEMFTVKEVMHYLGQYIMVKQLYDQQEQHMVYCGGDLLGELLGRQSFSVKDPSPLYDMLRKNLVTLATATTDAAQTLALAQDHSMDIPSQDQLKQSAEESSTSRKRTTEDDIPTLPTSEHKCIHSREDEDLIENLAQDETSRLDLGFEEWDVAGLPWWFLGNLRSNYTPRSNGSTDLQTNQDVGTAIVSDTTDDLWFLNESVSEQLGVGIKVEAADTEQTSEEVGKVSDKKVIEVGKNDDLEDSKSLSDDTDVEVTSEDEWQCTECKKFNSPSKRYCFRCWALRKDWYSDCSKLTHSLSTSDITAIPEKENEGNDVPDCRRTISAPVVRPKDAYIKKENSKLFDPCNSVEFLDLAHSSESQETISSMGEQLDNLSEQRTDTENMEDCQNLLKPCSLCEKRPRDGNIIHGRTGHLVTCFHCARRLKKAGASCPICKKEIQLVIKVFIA
Target sequence (Q00987 whole entry, looked up): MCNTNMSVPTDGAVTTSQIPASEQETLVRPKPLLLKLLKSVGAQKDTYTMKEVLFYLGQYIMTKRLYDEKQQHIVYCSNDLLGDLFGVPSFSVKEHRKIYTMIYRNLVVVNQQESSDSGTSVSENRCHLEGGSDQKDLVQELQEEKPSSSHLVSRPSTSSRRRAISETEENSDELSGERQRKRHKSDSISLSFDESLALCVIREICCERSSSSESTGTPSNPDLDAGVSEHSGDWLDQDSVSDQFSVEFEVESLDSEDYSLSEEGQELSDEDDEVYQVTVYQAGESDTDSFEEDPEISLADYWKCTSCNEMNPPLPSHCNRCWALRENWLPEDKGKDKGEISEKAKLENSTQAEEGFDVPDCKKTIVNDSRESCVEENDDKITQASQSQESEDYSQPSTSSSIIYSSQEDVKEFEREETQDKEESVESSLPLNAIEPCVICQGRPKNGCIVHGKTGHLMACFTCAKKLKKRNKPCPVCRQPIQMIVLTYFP
tim23-1 inh: inhibits growth of tim23-1 mutant yeast | S. cerevisiae tim23-1 growth, BacTiter-Glo luminescence, 24 h | inhibition, % at 20 µM | actives 1.3% (n = 330,000);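 active = growth inhibition of the mutant yeast at or above 50%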;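 also: temperature-sensitive mutant grown at 25 °C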
TIM10 inh: inhibits growth of TIM10 yeast strain; S. cerevisiae TIM10 strain growth, BacTiter-Glo luminescence, 24 h; inhibition, % at 10 µM; actives 1.4% (n = 330,000); AID 463195;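 active = inhibition of 40% or more at the single tested concentration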;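 also: wild-type TIM10 isogenic control strain grown at permissive 25 °C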
tim10-1 inh: inhibits growth of tim10-1 mutant yeast | S. cerevisiae tim10-1 ts strain growth, BacTiter-Glo, 24 h | inhibition, % at 20 µM | actives 2.2% (n = 330,000) | AID 463190;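 active = inhibition of at least 40%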;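 also: mutant grown at 25 °C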
Mdm2-MdmX conf: human Mdm2/MdmX binding inhibition, confirmed; shares compounds with Mdm2-MdmX inh; luminescent assay; inhibition, % at 8 µM; actives 55% (n = 10,000); AID 489028; in the data active = inhibition above about 40%
Full FLuc ctr: counter-screen for Mdm2/MdmX inhibitors: full-length luciferase; shares compounds with Mdm2-MdmX inh; inhibition, % at 8 µM; SaOS-2 full-length luciferase counterscreen, luminescence; actives 77% (n = 6,200);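 active = mean inhibition at 8 µM reaching about 37%, which flags the compound as non-specific, limit read from the data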;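 also: p53-null SaOS-2 cells with luciferase driven by a doxycycline-inducible promoter; compound on cells about two nights before reading with doxycycline added after day one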
MPTP counter: mitochondrial membrane potential, counter-screen | AID 624504 | actives 78% (n = 5,000) | shares compounds with MPTP inh | isolated mitochondria, Rhodamine 123 fluorescence | inhibition, % at 10 µM; in the data active = inhibition above about 22%
Large screens that a line does not name were inactive (follow-up assays come after a bar, where shown).

CC1(C(=O)NS(=O)(=O)c2ccccc2Cl)CCN1C(=O)CC1CC1 (configuration not stated)	none (no result: Mdm2-MdmX inh, tim23-1 inh, TIM10 inh, tim10-1 inh)
COc1ccc(Cl)cc1Nc1nc(N)c2ccccc2n1	none
COc1ccc(CNC[C@@H](CCCCN(C)Cc2ccc(OC)cc2)N2C[C@H](c3ccccc3)N(CCc3ccc(Cl)c(Cl)c3)C(=O)C2=O)cc1	Mdm2-MdmX inh 99.3 | Mdm2-MdmX conf 100.3 | Full FLuc ctr 52.6
O=C(Nc1nc(-c2ccccn2)cs1)c1ccc([N+](=O)[O-])o1	Mdm2-MdmX inh 76.7 | Mdm2-MdmX conf 68.0 | Full FLuc ctr 37.2
CC[C@@H]1Cc2[nH][nH]c(=O)c2[C@@H](c2ccc(Cl)cc2)O1	none (no result: Mdm2-MdmX inh, tim23-1 inh, TIM10 inh, tim10-1 inh)
CN(C(=O)COC(=O)/C=C/c1ccccc1)C1CCS(=O)(=O)C1 (configuration not stated)	none (no result: Mdm2-MdmX inh, tim23-1 inh, TIM10 inh, tim10-1 inh)
CC(Oc1ccccc1)C(=O)N1CCC2(CC1)Oc1ccc(Cl)cc1C(=O)C21CC(c2ccccc2)=NO1 (configuration not stated)	none (no result: MPTP inh)
O=C(Nc1ncnc2c1C(c1ccccc1)c1c(ccc3ccccc13)O2)c1ccccc1 (configuration not stated)	Mdm2-MdmX inh 64.9 | Mdm2-MdmX conf 52.0 | Full FLuc ctr 45.4
C=CCCC(=O)Nc1nc(C)c(-c2csc(Nc3ccccc3OC)n2)s1	Mdm2-MdmX inh 60 | Mdm2-MdmX conf 56 | Full FLuc ctr 56
O=C(/C=C1\NC2(CCCC2)Cc2ccccc21)C(=O)N/N=C/c1ccccc1O	none
COc1ccccc1NC(=O)c1c(Nc2ccccc2C)sc(C(=O)Nc2cccc(Cl)c2)c1N	MPTP inh 87, Mdm2-MdmX inh 75 | Mdm2-MdmX conf inactive | MPTP counter 51
Cc1cccc(/C=C/c2onc(C)c2S(=O)(=O)N2CCC(C(=O)NC(C)(C)C)CC2)c1	none
CC(=O)c1ccc(Nc2cc(C)nc3ccccc23)cc1	Mdm2-MdmX inh 58.6 | Mdm2-MdmX conf 49.6 | Full FLuc ctr 60.8
O=C(NCc1ccccc1)c1ccc2nnsc2c1	none
COc1ccc(C(=O)NC(=S)NNC(=O)c2ccc(C)cc2)cc1	none
COc1ccc(-c2ccc(CN3C(C(C)C)C(=O)N(Cc4cn(CCC5OCCO5)nn4)CCS3(=O)=O)cc2)cc1 (configuration not stated)	none (no result: Mdm2-MdmX inh, tim23-1 inh, TIM10 inh, tim10-1 inh)
Cc1ccc(-n2c(C)c([N+](=O)[O-])c3ccc(O)cc32)cc1	none (no result: MPTP inh) | Mdm2-MdmX conf 65 | Full FLuc ctr inactive
O=C(Oc1cccc(OC(=O)c2ccco2)c1)c1ccco1	none
COc1ccc(OC)c(Nc2cc(C)nc3ccc(C)cc23)c1	Mdm2-MdmX inh 68.4 | Mdm2-MdmX conf 58.1 | Full FLuc ctr 47.7
COc1cc(/C=C(\C#N)c2nc3ccccc3[nH]2)cc(Br)c1OCc1ccc(F)cc1	Mdm2-MdmX inh 75.0 | Mdm2-MdmX conf inactive | Full FLuc ctr 39.2
O=C(CSc1nc2nc(-c3cccs3)cc(C(F)(F)F)c2c(=O)[nH]1)Nc1ccc(F)c(F)c1	MPTP inh 76, Mdm2-MdmX inh 74 | Mdm2-MdmX conf 46 | Full FLuc ctr 80 | MPTP counter 50
O=C(Nc1nnc([C@H]2C[C@H](O)[C@@H](CO)O2)s1)C(c1ccccc1)c1ccccc1	none (no result: Mdm2-MdmX inh, tim23-1 inh, TIM10 inh, tim10-1 inh)
COc1ccc(-n2ncc3c(N4CCN(c5cccc(C)c5C)CC4)ncnc32)cc1	Mdm2-MdmX inh 77 | Mdm2-MdmX conf inactive
COc1c(F)cccc1C1=CC(=O)C[C@H](c2ccc(F)cc2)C1	none (no result: Mdm2-MdmX inh, tim23-1 inh, TIM10 inh, tim10-1 inh)
Clc1nc2c(-c3ccccc3)nnn2c2ccccc12	Mdm2-MdmX inh 100.4 | Mdm2-MdmX conf 54.9 | Full FLuc ctr 51.4
CCOC(=O)c1c(NC(=O)Cn2nc([N+](=O)[O-])c(Br)c2C)sc2c1CCC(C)C2 (configuration not stated)	Mdm2-MdmX inh 58.1 | Mdm2-MdmX conf inactive
CC1CCC(C(C)C)C(OC(=O)CSc2nccc(=O)[nH]2)C1 (configuration not stated)	none
O=C(Nc1ccncc1)c1ccc2c(c1)S(=O)(=O)c1ccccc1C2=O	none
COc1cc(/C=N/N2C(=O)CSC2=S)ccc1O	none
Cc1ccc(C)c(NC(=O)c2ccccc2NS(=O)(=O)c2cc([N+](=O)[O-])ccc2C)c1	MPTP inh 92, Mdm2-MdmX inh 89 | Mdm2-MdmX conf 94 | Full FLuc ctr 40 | MPTP counter 58
CC1CCCC(NC(=S)Nc2ccc(SC(F)F)cc2)C1C (configuration not stated)	MPTP inh 103.1, Mdm2-MdmX inh 90.2 | Mdm2-MdmX conf inactive | MPTP counter 97.2
COc1ccc(Cl)cc1-c1cc(C(=O)Nc2ccc(Br)cc2)[nH]n1	none (no result: Mdm2-MdmX inh, tim23-1 inh, TIM10 inh, tim10-1 inh)
Cc1sc(NC(=O)c2ccco2)c(C(c2cccnc2)N2CCC(C)CC2)c1C (configuration not stated)	Mdm2-MdmX inh 74.5 | Mdm2-MdmX conf 76.5 | Full FLuc ctr 76.8
CCCCN1C(=O)C(CC(=O)NCC2CCCCC2)CC(C(=O)N2CCCCCC2)=C1C (configuration not stated)	none (no result: Mdm2-MdmX inh, tim23-1 inh, TIM10 inh, tim10-1 inh)
NC(N)=N/N=C/c1ccc(OCc2ccc(Cl)cc2)cc1	Mdm2-MdmX inh 98 | Mdm2-MdmX conf inactive
Cc1nnc2ccc(-c3ccc(NS(=O)(=O)c4ccc(F)cc4F)cc3)nn12	none
Oc1[nH]c2ccc(Br)cc2c1N=NC(=S)Nc1ccc(F)cc1	Mdm2-MdmX inh 71.2 | Mdm2-MdmX conf 69.7 | Full FLuc ctr 42.7
Cc1ccccc1Cn1c(=O)n(-c2ccccc2)c(=O)c2ccc(C(=O)NCc3ccco3)cc21	Mdm2-MdmX inh 67.5 | Mdm2-MdmX conf inactive
Cc1cccc(NC(=O)CN2CCN(C(=O)CN3C(=O)NC4(CCCCC4C)C3=O)CC2)c1C (configuration not stated)	none (no result: Mdm2-MdmX inh, tim23-1 inh, TIM10 inh, tim10-1 inh)
Cc1ccc(Nc2cc(C)nc(NCc3ccccc3)n2)cc1	MPTP inh 56, Mdm2-MdmX inh 57 | Mdm2-MdmX conf inactive | MPTP counter 45
COc1ccc(NC(=O)C2C3CCC4C(CCC32)C4(Cl)Cl)cc1 (configuration not stated)	none
CCC(=O)Nc1nnc(SCC(=O)c2ccc3c(c2)Cc2ccccc2-3)s1	Mdm2-MdmX inh 55 | Mdm2-MdmX conf inactive
CN1CCN(C(=O)/C(=C\c2ccccc2)c2ccccc2)CC1	none
CCCc1c(NC(=O)Nc2ccc(F)cc2)cnn1-c1ccccc1	MPTP inh 52, Mdm2-MdmX inh 89 | Mdm2-MdmX conf 61 | Full FLuc ctr inactive | MPTP counter 67
O=C([C@H]1O[C@@H](n2ccc(=O)[nH]c2=O)[C@H](O)[C@@H]1O)N1CCN(Cc2ccccn2)CC1	none (no result: Mdm2-MdmX inh, tim23-1 inh, TIM10 inh, tim10-1 inh)
Cc1[nH]ccc2cc3nc4ccccc4c3cc12	none (no result: Mdm2-MdmX inh, tim23-1 inh, TIM10 inh, tim10-1 inh)
O=C(Nc1cccc(C(F)(F)F)c1)C1Cc2c(-c3ccccc3Oc3ccccc3)ccnc2O1 (configuration not stated)	none (no result: Mdm2-MdmX inh, tim23-1 inh, TIM10 inh, tim10-1 inh)

High-throughput results (PubChem)
